Drawing on PubChem BioAssay (NCATS), this text covers outcome for 10 compounds.

Records with an inconclusive call do not appear. Calls of active or inactive are those of the source. The call rests on the fitted dose curve; in most records, active means well fitted inhibition curve with a large enough effect; inconclusive means small, poorly fitted or top-dose-only effect; inactive means flat fitted curve, though single readings scatter.

For this assay, the target named is DNA repair nuclease/redox regulator APEX1 (Homo sapiens) (UniProt P27695). The assay can be described thus: qHTS Validation Assay for Inhibitors of the Human Apurinic/apyrimidinic Endonuclease 1 (APE1) (AID 1705;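 further: TAMRA fluorescence gain over two minutes as APE1 cuts a quenched THF abasic duplex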). The settings on record: purified APE1 endonuclease activity, fluorescence, titration; series mostly up to 57.1 µM. From the text: Assay Provider: David M. Wilson, III, National Institute on Aging, NIH
DNA repair nuclease/redox regulator APEX1 (Homo sapiens), sequence (P27695 whole entry, looked up): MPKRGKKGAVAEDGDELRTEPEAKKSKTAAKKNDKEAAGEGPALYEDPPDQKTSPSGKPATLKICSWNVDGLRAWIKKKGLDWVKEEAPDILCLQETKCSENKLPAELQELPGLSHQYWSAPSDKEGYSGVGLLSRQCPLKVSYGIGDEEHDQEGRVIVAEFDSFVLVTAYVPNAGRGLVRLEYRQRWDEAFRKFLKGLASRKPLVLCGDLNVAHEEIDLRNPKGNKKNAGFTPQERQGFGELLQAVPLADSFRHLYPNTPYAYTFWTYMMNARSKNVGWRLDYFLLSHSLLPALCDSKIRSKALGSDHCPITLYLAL
Screening Center PI: Austin, C.P.
Screening Center: NIH Chemical Genomics Center [NCGC]
The apurinic/apyrimidinic endonuclease APE1 is the primary mammalian enzyme responsible for the removal of abasic (or AP) sites in DNA and functions centrally in the base excision DNA repair (BER) pathway. […] Thus, targeting APE1 could improve the efficacy of current treatment paradigms by promoting selective sensitization or protection of diseased and normal cells, respectively.
Inhibition of APE1 activity was screened by utilizing double-stranded short substrate containing tetrahydrofuran (THF) abasic site labeled with rhodamine-type fluorophore (TAMRA) at the 5'-end and with non-fluorescent Black Hole Quencher-2 (BHQ-2) at the opposing 3'-end. An increase in the fluorescence intensity due to incision of the abasic site by APE1 was used to measure the enzyme activity.
1. Substrate: 50 nM final concentration of TAMRA/BHQ-2 substrate dispensed throughout the plate.
2. Enzyme: […] nM APE1 final concentration in columns 1, 2, 5-48. Column 1 is neutral (100% activity)
3. Control: Pintool transfer of control inhibitor NSC-13755 to column 2 of all assay plates. Two-fold, 16 pt dilution in duplicate to produce final concentrations in the […] uM - […] nM range.
3. Buffer columns in columns 3 and 4 were used as negative control (no enzyme).
Three uL of enzyme were dispensed to 1536-well Greiner black solid bottom plates. Compounds (23 nL) were transferred via Kalypsys pintool. The plates were incubated for 15 min at room temperature, and then 1 uL of substrate solution was added to start the reaction. The plates were immediately transferred into ViewLux High-throughput CCD imager (Perkin-Elmer) in order to measure the reaction progress in kinetic mode (three reads every 60 seconds) using 525 nm excitation and 598 nm emission fluorescence protocol. The fluorescence intensity difference between the third and the first time points was used to compute reaction progress.
On the technique in general: In qHTS, concentration-response curves come from the screen itself.
Consider `O=C1NC(c2cccc([N+](=O)[O-])c2)=CCN1c1ccccc1O`, for which the outcome was inactive.
The same measure for `C[N+](C)(C)CCO`: “inactive”; for `CC(C)N(CCC(=O)c1ccc2ccccc2c1)Cc1ccccc1`: “inactive”; for `O=[N+]([O-])c1ccc(-c2nc(-c3ccc(F)cc3)c(-c3ccncc3)[nH]2)cc1`: “inactive”.
For the compound `NC(N)=NCCCCN=C(N)N`, the compound was called inactive.
The same measure for `COc1ccccc1N1CCN(CCN2C(=O)CC3(CCCC3)CC2=O)CC1`: “inactive”; for `COc1cccc2c1[C@@H]1CN(CCCCn3c(=O)[nH]c4c(sc5ncc(-c6ccccc6)nc54)c3=O)C[C@@H]1CO2`: “inactive”; for `Brc1ccc([C@H]2CN3CCSC3=N2)cc1`: “inactive”.
Turning to `Cn1cnc2c(NCc3ccccc3)nc(NCCO)nc21`, the outcome was inactive.
The value for `C[C@]12CCC(=O)C=C1CC[C@@H]1[C@@H]2[C@@H](O)C[C@@]2(C)[C@H]1CC[C@]2(O)C(=O)COC(=O)CCC(=O)O` was “inactive”.
